Shown are actives, neighbours in structure and some others; about 17% of the full set was active somewhere.
TDP1 cell noCPT = qHTS for Inhibitors of human tyrosyl-DNA phosphodiesterase 1 (TDP1): qHTS in cells in absence of CPT; DT40 Tdp1-/- hTDP1 cells, no CPT, ATP luminescence, 48 h; Potency, µM (series often up to 46.2 µM), inactives show top-dose activity change, negative = growth inhibition, hits mostly inhibitors; hit rate 15% among 420,000; AID 686978, 2013; note: % is set by controls: 0 for no effect and ±100 for the full control effect; nearly all actives have a fitted effect of over 55% in size
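Chicken DT40 Tdp1-/- cells complemented with human TDP1, screened without camptothecin (DMSO vehicle only), 400 cells/well. Compounds pin-transferred, cells incubated at 37 °C for at least 48 hr. Growth read as ATP-dependent luminescence (CellTiter-Glo, 30 min at RT).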
TGFb SMAD3 inh = qHTS for Inhibitors of TGF-b; HepG2 CAGA-GFP TGF-b/SMAD3 reporter, GFP fluorescence, 18 h; TGF-beta stimulated, 500 pg/mL final; Potency, µM (titrated, usually from 46.1 µM), inactives show at the top dose activity, negative = inhibition, hits mostly inhibitors; hit rate 1.2% among 410,000; AID 588855, 2011; note: % is set by controls: 0 for no effect and ±100 for the full control effect; nearly all actives have a fitted effect of over 65% in size
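Using HEPG2 CAGA-GFP reporter cells at 1000 cells/well, we pinned test compounds, stimulated with recombinant TGF-beta (500 pg/mL final) and measured total well GFP after 18 h.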
ATXN2 expr inh = Primary qHTS for Inhibitors of ATXN expression; AID 1745845, 2022; HEK-293 ATXN2-luciferase reporter, luminescence, 24 h; hit rate 0.72% among 360,000; Potency, µM (highest dose often 57 µM), for the others: at the top dose activity change, negative = inhibition, usual class: inhibitors; note: % is set by controls: 0 for no effect and ±100 for the full control effect; nearly all actives have a fitted effect of over 55% in size
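ATXN2-luciferase reporter cells (luciferase flanked by upstream and downstream ATXN2 gene portions) were treated 24 h at 37 °C with compounds at up to 57 uM. SteadyGlo luminescence gave expression; GF-AFC fluorescence gave viability.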
DT40 TDP1 CPT = qHTS for Inhibitors of human tyrosyl-DNA phosphodiesterase 1 (TDP1): qHTS in cells in presence of CPT | chicken DT40 Tdp1-/-;hTDP1 cells + 20 nM CPT, ATP luminescence, 48 h | AID 686979, 2013 | Potency, µM (titrated, usually from 46.2 µM), for inactives: at the top dose activity change, negative = growth inhibition, actives largely listed as inhibitors | hit rate 12% among 420,000; note: % is set by controls: 0 for no effect and ±100 for the full control effect; nearly all actives have a fitted effect of over 55% in size
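Cell growth measured by CellTiter-Glo luminescence after a minimum 48 h, 37 C compound exposure with 20 nM CPT in Tdp1-knockout DT40 cells stably expressing hTDP1, seeded 400/well; qHTS titration format.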
S2 tox = Viability Counterscreen for Primary qHTS for Inhibitors of ATXN expression; Potency, µM (doses to about 56.7 µM), most hits filed as cytotoxic; hit rate 0.49% among 400,000; S2 cells (HEK-293 line with an ATXN2-luciferase reporter) viability, CellTiter-Fluor protease fluorescence, 24 h; note: nearly all actives have a fitted effect of over 40% in size
HepG2 viability = qHTS for Inhibitors of TGF-b: Cytotox Counterscreen; HepG2 CAGA-GFP viability, ATP luminescence, 18 h; Potency, µM (titrated, usually from 46.1 µM), inactives show at the top dose activity change, negative = cytotoxicity, usual class: cytotoxic; hit rate 0.76% among 410,000
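CellTiter-Glo luminescence gave cytotoxicity after 18 hours at 37 degrees C. The cells were HepG2 CAGA-GFP in 1% FBS DMEM, stimulated with 500 pg/mL TGF-beta after compound addition. %Activity was normalised to no-cell wells (complete cell-killing) and DMSO (no toxicity), and curves were fitted and classified.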
* hit, by the source's call. Calls come from the whole dose curve; as a rule, active = well fitted curve in the direction sought with a large enough effect; inconclusive = small, poorly fitted or top-dose-only effect, or another doubt; inactive = no such curve, though single readings can be large; an effect the other way counts as inactive or inconclusive. Potency is the fitted concentration of half-maximal effect.

`CC(=O)Nc1ccc(S(=O)(=O)Nc2ccccc2C(=O)N2CCCCCC2)cc1` gave TDP1 cell noCPT 17.2%, TGFb SMAD3 inh 1.3%, ATXN2 expr inh -10.9%, DT40 TDP1 CPT -2.3%, S2 tox inconclusive and HepG2 viability -18.1%.
Cc1cc(C)cc(Nc2cc(C)nc3nc(-c4ccco4)nn23)c1 was read as TDP1 cell noCPT 9.2µM*, TGFb SMAD3 inh inconclusive, DT40 TDP1 CPT 16.4µM* and HepG2 viability -25.9%.
Cc1ccc(-c2nnc(Nc3ccccc3)c3ccccc23)cc1S(=O)(=O)N1CCOCC1 was read as TDP1 cell noCPT inconclusive, TGFb SMAD3 inh 21.4%, ATXN2 expr inh 5.7%, DT40 TDP1 CPT -27.0%, S2 tox inconclusive and HepG2 viability 0.6%.
CC(C)c1ccc(NC(=O)c2ccc3oc(=O)c(S(=O)(=O)c4ccc(F)cc4)cc3c2)cc1 was read as TDP1 cell noCPT 7.31µM*, TGFb SMAD3 inh -12.3%, ATXN2 expr inh inconclusive, DT40 TDP1 CPT inconclusive, S2 tox inconclusive and HepG2 viability -6.0%.
`Cc1cc2c(cc1S(=O)(=O)Nc1cccc(Cl)c1C)OCCN2C` gave TDP1 cell noCPT 18.4µM*, TGFb SMAD3 inh inconclusive, DT40 TDP1 CPT inconclusive and HepG2 viability -76.0%.
Screening CCN(CC)C(=O)C1=C(C)N(Cc2ccc(C(C)(C)C)cc2)C(=O)C(CC(=O)NCCCN(C)C)C1 (stereo unspecified) returned TDP1 cell noCPT -4.5%, TGFb SMAD3 inh -0.6%, ATXN2 expr inh 6.9%, DT40 TDP1 CPT -8.2%, S2 tox inactive and HepG2 viability -15.5%.
For COc1ccc(-c2nn(-c3ccccc3)cc2C(=O)OCC(=O)c2ccc(C)c([N+](=O)[O-])c2)cc1 the results were TDP1 cell noCPT -4.1%, TGFb SMAD3 inh inconclusive, DT40 TDP1 CPT -2.7%, S2 tox inactive and HepG2 viability -26.1%.
For COc1ccc(CN2CCN(Cc3cc(=O)oc4cc(C)ccc34)CC2)c(OC)c1OC the results were TDP1 cell noCPT 16.4µM*, TGFb SMAD3 inh inconclusive, ATXN2 expr inh -36.6%, DT40 TDP1 CPT 25.9µM*, S2 tox inactive and HepG2 viability -21.1%.
`COc1ccc(C(=O)C2CCCN(C(=O)c3noc4c3CCCC4)C2)c(C)c1` (stereo unspecified) gave TDP1 cell noCPT 20.6µM*, TGFb SMAD3 inh -17.9%, ATXN2 expr inh -22.3%, DT40 TDP1 CPT inconclusive, S2 tox inactive and HepG2 viability -8.8%.
`COc1ccc(OC)c2sc(N(Cc3cccnc3)C(C)=O)nc12` gave TDP1 cell noCPT 1.0%, TGFb SMAD3 inh -1.2%, DT40 TDP1 CPT -3.5% and HepG2 viability 0.6%.
For C/C(=N/O)c1ccccn1 the results were TDP1 cell noCPT 0.1%, TGFb SMAD3 inh 0.5%, ATXN2 expr inh -7.2%, DT40 TDP1 CPT 7.7%, S2 tox inactive and HepG2 viability -2.2%.
Screening COc1ccc(CCNC(=O)CN(c2ccccc2)S(=O)(=O)N(C)C)cc1OC returned TDP1 cell noCPT -9.4%, TGFb SMAD3 inh -0.2%, ATXN2 expr inh 1.0%, DT40 TDP1 CPT -12.5%, S2 tox inactive and HepG2 viability -18.9%.
For COc1ccc(Cn2c(CO)cnc2SCc2ccc(C)cc2)cc1 the results were TDP1 cell noCPT inconclusive, TGFb SMAD3 inh inconclusive, ATXN2 expr inh 47.9%, DT40 TDP1 CPT 18.4µM*, S2 tox inactive and HepG2 viability -27.8%.
For CCOc1ccc(C(=O)N2CCCCCC2)cc1 the results were TDP1 cell noCPT -6.2%, TGFb SMAD3 inh -7.6%, ATXN2 expr inh 5.2%, DT40 TDP1 CPT -7.0%, S2 tox inactive and HepG2 viability -19.3%.
Screening O=S(=O)(c1ccccc1F)N1CCC(Oc2ccc(-n3cnnn3)cc2)CC1 returned TDP1 cell noCPT 23.1µM*, TGFb SMAD3 inh inconclusive, DT40 TDP1 CPT inconclusive, S2 tox inactive and HepG2 viability -27.2%.
`CCCCn1c(SCC(=O)Nc2cc(C)on2)nc2ccccc2c1=O` gave TDP1 cell noCPT -14.0%, TGFb SMAD3 inh -54.0%, ATXN2 expr inh -24.7%, DT40 TDP1 CPT inconclusive, S2 tox inactive and HepG2 viability 3.98µM*.
For COc1ccc(-c2cc(C(=O)Oc3ccc(Cl)cc3)c3ccccc3n2)cc1 the results were TDP1 cell noCPT inconclusive, TGFb SMAD3 inh -18.8%, DT40 TDP1 CPT inconclusive and HepG2 viability 4.2%.
COc1cc(/C=C/C(=O)OCC(=O)N2CCCCCC2)cc(OC)c1OC was read as TDP1 cell noCPT inconclusive, TGFb SMAD3 inh 4.3%, DT40 TDP1 CPT -13.0%, S2 tox inactive and HepG2 viability -12.7%.
COc1cccc(/C=N/NC(=O)c2c(-c3ccccc3)noc2C)c1O was read as TDP1 cell noCPT 4.61µM*, TGFb SMAD3 inh -21.2%, ATXN2 expr inh inconclusive, DT40 TDP1 CPT 4.11µM*, S2 tox inconclusive and HepG2 viability -43.3%.
Screening Cc1cc(C)c(NC(=O)C(C)n2c(=O)c(C(F)(F)F)nc3ccccc32)c(C)c1 (stereo unspecified) returned TDP1 cell noCPT inconclusive, TGFb SMAD3 inh -24.8%, ATXN2 expr inh -19.2%, DT40 TDP1 CPT inconclusive, S2 tox inactive and HepG2 viability -14.8%.
COc1ccc([C@H]2CC(=O)C=C(c3ccc(OC)c(OC)c3)C2)cc1 was read as TDP1 cell noCPT inconclusive, TGFb SMAD3 inh 11.6%, ATXN2 expr inh 3.4%, DT40 TDP1 CPT 11.6µM*, S2 tox inactive and HepG2 viability -0.6%.
Cc1ccc(NC2=C(c3ccc(C(F)(F)F)cc3)C(=O)c3ccccc32)cc1C was read as TDP1 cell noCPT inconclusive, TGFb SMAD3 inh 0.0%, ATXN2 expr inh 61.9%, DT40 TDP1 CPT 20.6µM*, S2 tox inactive and HepG2 viability 12.6µM*.

Bioassay records (PubChem)
